{
  "source": "PubChem BioAssay AID1645883",
  "about": "(National Center for Advancing Translational Sciences (NCATS), 2021)",
  "note": "Hit rate of the full screen: of about 16,000 compounds, about 160 (1%) were called active. Not shown: some 8% with an inconclusive outcome. Many of the other results were omitted from the sample, so actives are more common in it than they were. Values without a mark were called inactive. Calls come from the whole dose curve; as a rule, active = well fitted activation curve with a large enough effect; inconclusive = small, poorly fitted or top-dose-only effect; inactive = no such curve, though single readings can be large or run the other way. % is set by controls: 0 for no effect and ±100 for the full control effect; potency is the fitted concentration of half-maximal effect.",
  "data": [
    {"target": "Rap guanine nucleotide exchange factor 3 (Homo sapiens) (UniProt O95398)", "sequence (O95398 whole entry, looked up)": "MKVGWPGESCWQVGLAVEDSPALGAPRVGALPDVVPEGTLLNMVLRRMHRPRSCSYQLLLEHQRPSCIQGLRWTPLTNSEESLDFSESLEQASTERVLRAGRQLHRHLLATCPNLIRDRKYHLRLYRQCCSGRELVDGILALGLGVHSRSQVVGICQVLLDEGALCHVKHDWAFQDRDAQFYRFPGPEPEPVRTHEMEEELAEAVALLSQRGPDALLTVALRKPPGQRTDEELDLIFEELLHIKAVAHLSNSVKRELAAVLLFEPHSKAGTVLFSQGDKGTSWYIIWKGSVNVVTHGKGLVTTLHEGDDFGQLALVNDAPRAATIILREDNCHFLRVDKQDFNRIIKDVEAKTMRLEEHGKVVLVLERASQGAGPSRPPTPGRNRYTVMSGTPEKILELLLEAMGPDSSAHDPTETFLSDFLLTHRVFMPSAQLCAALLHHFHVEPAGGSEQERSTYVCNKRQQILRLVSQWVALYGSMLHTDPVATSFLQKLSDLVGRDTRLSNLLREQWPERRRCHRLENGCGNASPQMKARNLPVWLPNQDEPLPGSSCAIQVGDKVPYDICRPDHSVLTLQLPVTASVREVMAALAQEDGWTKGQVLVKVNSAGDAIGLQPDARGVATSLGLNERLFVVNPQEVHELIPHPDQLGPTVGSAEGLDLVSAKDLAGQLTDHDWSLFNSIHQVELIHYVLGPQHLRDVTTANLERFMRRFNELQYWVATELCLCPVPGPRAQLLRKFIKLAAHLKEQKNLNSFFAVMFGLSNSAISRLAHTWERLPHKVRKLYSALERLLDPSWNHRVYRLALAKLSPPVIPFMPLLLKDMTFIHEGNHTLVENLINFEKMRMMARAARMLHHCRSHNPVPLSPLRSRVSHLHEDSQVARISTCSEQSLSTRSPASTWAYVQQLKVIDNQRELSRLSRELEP", "assay": "Validation qHTS for agonist of cAMP-regulated guanine nucleotide exchange factor 3 (EPAC1); note: nearly all actives have a fitted effect of over 70% in size", "settings": "EPAC1 Rap1b BODIPY-GDP exchange, fluorescence; max response: active compounds read high, percent of cAMP control response", "text": "Assay Provider (PI): Xiaodong Cheng Ph.D.\nThe University of Texas Medical Branch, […], TX\nIn multi-cellular eukaryotic organisms, the effects of cAMP are transduced by two ubiquitously-expressed intracellular cAMP receptors, the classic protein kinase A/cAMP-dependent protein kinase (PKA/cAPK) and the more recently discovered exchange protein directly activated by cAMP/cAMP-regulated guanine nucleotide exchange factor (EPAC/cAMP-GEF). Both PKA and EPAC are ubiquitously expressed in all tissues, and an increase in intracellular cAMP levels will lead to the activation of both PKA and EPAC. Therefore, careful dissections of the individual role and relative contribution of EPAC and PKA within the overall cAMP signaling in various model systems are critical for further elucidating the mechanism of cAMP signaling. To date no EPAC-specific antagonists and agonist, as well as isoform-specific agonists have been reported, and developing EPAC-specific pharmacological probes to determine the physiological functions that EPAC play in the overall cAMP-mediated signaling remains a major challenge within the research field. Furthermore, identified regulators of EPAC may lead to new mechanism-based therapeutic strategies specifically targeting the EPAC / cAMP-signaling components as EPAC has been implicated to play important roles in major human pathological conditions such as diabetes, heart disease, and cancer.\nThis qHTS will be used to screen the Molecular Libraries Small Molecule Repository (MLSMR) as a concentration-titration series using the NCGC unique quantitative screening (qHTS) platform to find activators for EPAC1. In addition, this assay will also be used as a counterscreen for the EPAC2 qHTS. This fluorescent based assay is developed and validated for EPAC1 that measures exchange using EPAC effector Rap1 complex with BODIPY-GDP, a GDP analog with a tethered fluorophores. Activators are identified by monitoring the change in fluorescence signal as the exchanged free BODIPY-GDP has a reduced fluorescence compared to Rap1-bound BODIPY-GDP. Increase in signal (activation) is the desired outcome for the EPAC1 agonist while no activity in this assay is desired for the EPAC2 agonist counterscreen.\n[1] de Rooij, J., Zwartkruis, F. J., Verheijen, M. H., Cool, R. H., Nijman, S. M., Wittinghofer, A., and Bos, J.L. (1998) Nature 396, 474-477.\nBriefly, three uL of reagents (100 nM EPAC1, 250 nM RAP1B-BODIPY-GDP, 50 uM GDP) were dispensed into a 1536-well Greiner black solid-bottom medium binding assay plate. Controls and test compounds (23 nL) were transferred to the plate via a Kalypsys pin tool equipped with a 1536-pin array. The plates were centrifuged at 1,000 rpm for 15 seconds followed by 5 minute incubation at room temperature. The assay plates were read at 5 minute intervals for 30 minutes in the ViewLux plate reader using 480nm excitation and 540nm emission filters. The results were normalized to the agonist positive control of 6.5 mM cAMP.", "units": {"max response": "%"}, "values": [
      {"smiles": "CS(=O)(=O)N1CCC2(CCN(c3ccncc3)CC2)CC1", "max response": -40.6},
      {"smiles": "O=C(Nc1ccccc1)N[C@H]1C[C@H](C(=O)O)Nc2cc(Cl)cc(Cl)c21", "max response": 1.49},
      {"smiles": "CCN1CCN(C(=O)N[C@@H](C(=O)N[C@@H]2C(=O)N3[C@@H]2SC(C)(C)[C@H]3C(=O)O)c2ccccc2)C(=O)C1=O", "max response": 15.9},
      {"smiles": "CC(O)(COc1ccccc1)c1ccc2c(c1)CN(Cc1cn[nH]c1-c1ccc(F)cc1)CCO2", "note": "(centres undefined)", "max response": 6.27},
      {"smiles": "COCCn1c(=O)c(-c2cccs2)nc2cnc(N3CCN(C)CC3)nc21", "max response": 9.88},
      {"smiles": "Cn1cccc1C(=O)N1CCC2(CC1)CN(c1cccc(-c3ccccc3)c1)C2", "Potency": "112 µM (active)"},
      {"smiles": "Nc1ncnc2c1c(I)cn2[C@@H]1C[C@H](N)[C@@H](O)[C@H]1O", "max response": -1.21},
      {"smiles": "c1ccc2c(Nc3ccncc3)nc(-c3ccc4c(c3)OCO4)nc2c1", "max response": 10.9},
      {"smiles": "CC(=O)N1CCC2(CCCN(c3ncccn3)C2)CC1", "max response": -18.4},
      {"smiles": "NC(=O)c1sc(-c2ccsc2)cc1N", "max response": -9.78},
      {"smiles": "Oc1ccc2c(c1)OCC1c3cc4c(cc3OC21)OCO4", "note": "(centres undefined)", "max response": 5.11},
      {"smiles": "CN(Cc1ccco1)c1ncncc1-c1ccoc1", "max response": 15.3},
      {"smiles": "O=C(NCCN1CCOCC1)c1cnn(-c2nccc(-c3cccs3)n2)c1C1CC1", "max response": -10.9},
      {"smiles": "Cc1noc(C)c1-c1nc(Nc2ccccc2)c2ccccc2n1", "max response": -34.4},
      {"smiles": "CN(C)c1ccc(/C=c2\\[nH]c(=O)/c(=C/c3ccc(N(C)C)cc3)[nH]c2=O)cc1", "max response": 8.62},
      {"smiles": "Cc1nc2cnc(Nc3ccccc3)nc2n(Cc2ccc(F)cc2)c1=O", "max response": 15.4},
      {"smiles": "Cc1csc(-c2nc3ccccc3n2C)n1", "max response": 8.44},
      {"smiles": "FC(F)(F)c1ccccc1-c1nc(-n2ccnc2)c2ccccc2n1", "max response": 0.971},
      {"smiles": "N#Cc1ccc[n+](CC(=O)c2ccc(F)cc2)c1", "max response": 3.1},
      {"smiles": "O=C(O)C(O)[C@@](O)(Cc1ccc(O)cc1)C(=O)O", "note": "(some centres undefined)", "max response": 6.44},
      {"smiles": "O=c1c(-c2cccs2)nc2cnc(Oc3ccccc3)nc2n1-c1ccccc1", "max response": 26.8},
      {"smiles": "N[C@@H](C(=O)O)c1ccc(P(=O)(O)O)cc1", "max response": -5.54},
      {"smiles": "COc1cccc(Cn2c(=O)cnc3cncnc32)c1", "max response": -1.3},
      {"smiles": "CN(C)c1ccc(CN2CCOc3ccc(CN4CCC(O)(c5cccnc5)CC4)cc3C2)cc1", "max response": -6.57},
      {"smiles": "COc1cc2[nH]c(C)c(CCN3CCN(c4ccccc4)CC3)c2cc1OC", "max response": 5.71},
      {"smiles": "COC1[C@H](OC(N)=O)C(O)[C@H](Oc2ccc3c(O)c(NC(=O)c4ccc(O)c(CC=C(C)C)c4)c(=O)oc3c2C)OC1(C)C", "note": "(some centres undefined)", "max response": 12.3},
      {"smiles": "COc1cc(C)c(CN2CCc3nnc(C(C)NC(=O)c4cccnc4)n3CC2)cc1C", "note": "(centres undefined)", "max response": 12.1},
      {"smiles": "Clc1ccccc1-c1cc(NCCN2CCOCC2)ncn1", "max response": -6.13},
      {"smiles": "Cc1cc[n+](C2CCCCC2)cc1", "max response": -16.9},
      {"smiles": "COCCNc1ncnc2ccc(-c3cccnc3)cc12", "max response": -29.2},
      {"smiles": "C=C1C(=O)C23C(O)C1CCC2[C@]12COC3(O)C(O)C1C(C)(C)CC[C@H]2O", "note": "(some centres undefined)", "max response": -116},
      {"smiles": "COc1ccc(C)cc1N1C(=O)[C@@H]2C[C@H]1CN2Cc1cccc(OC)c1O", "max response": -2.66},
      {"smiles": "C[C@@H]1CN(Cc2ccc3c(c2)CN(Cc2ccc(Oc4ncccn4)cc2)CCO3)C[C@H](C)O1", "max response": -1.6},
      {"smiles": "O=c1c(O)c(-c2ccc(O)cc2)oc2ccccc12", "max response": -32.1}
    ]}
  ]
}
